Assay results taken from PubChem BioAssay (Tox21).
Results filed as inconclusive are left out. Active and inactive are the calls of the source. Unless noted, the call rests on the fitted dose curve; in most records, active means well fitted curve in the direction sought with a large enough effect in the repeat runs; inconclusive means weak or mixed curves; inactive means no such curve, though single readings can be large; an effect the other way counts as inactive or inconclusive.

Experiments:
[1] = biological target: Peroxisome proliferator-activated receptor delta (Homo sapiens) (UniProt Q03181); assay: qHTS assay to identify small molecule agonists of the peroxisome proliferator-activated receptor delta (PPARd) signaling pathway (AID 743212; calls by dose curve)
Peroxisome proliferator-activated receptor delta (Homo sapiens), sequence (Q03181 whole entry, looked up): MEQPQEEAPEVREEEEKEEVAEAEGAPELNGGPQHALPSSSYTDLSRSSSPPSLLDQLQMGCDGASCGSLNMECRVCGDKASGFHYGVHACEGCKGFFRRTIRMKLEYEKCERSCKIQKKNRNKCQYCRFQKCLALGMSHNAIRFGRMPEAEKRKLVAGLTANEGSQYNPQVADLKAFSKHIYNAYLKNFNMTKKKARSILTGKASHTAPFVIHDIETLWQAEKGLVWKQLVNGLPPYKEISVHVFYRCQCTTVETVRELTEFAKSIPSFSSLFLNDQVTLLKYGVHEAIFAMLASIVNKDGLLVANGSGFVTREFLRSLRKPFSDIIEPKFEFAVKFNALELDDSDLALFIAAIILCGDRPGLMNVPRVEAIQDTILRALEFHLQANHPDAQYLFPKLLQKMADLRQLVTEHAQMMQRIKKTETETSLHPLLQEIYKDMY
Method in brief: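 GeneBLAzer PPARd UAS-bla HEK293H cells (beta-lactamase reporter under UAS control), plated and rested 5 h at 37 C, then exposed to compounds in DMSO at 37 C; LiveBLAzer B/G FRET substrate added, 2 h room temperature, fluorescence read.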

[2] = qHTS assay to identify small molecule agonists of the farnesoid-X-receptor (FXR) signaling pathway - cell viability counter screen (AID 743218); further: nearly all actives have a fitted effect of over 45% in size; further: potency means the concentration at half of the fitted maximal effect
Method in brief: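 FXR-UAS-bla HEK 293T cells exposed to compounds for 16 h at 37C. Cytotoxicity read in the same wells by CellTiter-Glo luminescence after 30 min at room temperature, following the beta-lactamase FRET read.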

[3] = biological target: Bile acid receptor (Homo sapiens) (UniProt Q96RI1); assay: qHTS assay to identify small molecule agonists of the farnesoid-X-receptor (FXR) signaling pathway (AID 743220; active means well fitted activation curve with a large enough effect in the signal ratio in the repeat runs, not every such curve was filed as active; the % refers to the signal ratio)
Bile acid receptor (Homo sapiens), sequence (Q96RI1 whole entry, looked up): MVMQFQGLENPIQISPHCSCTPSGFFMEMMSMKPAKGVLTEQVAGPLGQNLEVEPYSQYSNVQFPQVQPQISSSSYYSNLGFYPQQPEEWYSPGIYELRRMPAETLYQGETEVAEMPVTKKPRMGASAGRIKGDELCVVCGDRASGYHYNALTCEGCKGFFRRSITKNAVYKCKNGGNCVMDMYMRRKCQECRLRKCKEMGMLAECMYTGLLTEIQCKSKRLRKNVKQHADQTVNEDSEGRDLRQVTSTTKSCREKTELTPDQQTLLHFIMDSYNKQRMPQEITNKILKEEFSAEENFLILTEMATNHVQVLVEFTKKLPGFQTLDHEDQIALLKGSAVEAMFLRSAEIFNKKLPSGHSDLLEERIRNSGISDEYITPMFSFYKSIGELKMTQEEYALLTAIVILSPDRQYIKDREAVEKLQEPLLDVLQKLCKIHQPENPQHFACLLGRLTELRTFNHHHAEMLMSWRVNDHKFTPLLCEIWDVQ
Method in brief: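 Beta-lactamase reporter under UAS control in GeneBLAzer FXR HEK 293T cells (5000/well) measured with LiveBLAzer FRET substrate after 2 h at room temperature. Compound exposure lasted 16 h at 37C.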

[4] = qHTS assay to identify small molecule antagonists of the farnesoid-X-receptor (FXR) signaling pathway - cell viability counter screen (AID 743221; active means well fitted cell-killing curve with a large enough effect in the repeat runs, not every such curve was filed as active; further: nearly all actives have a fitted effect of over 50% in size)
Method in brief: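 Multiplexed counter screen: viability of FXR-bla HEK 293T cells under agonist stimulation by chenodeoxycholic acid (50 uM, final) and test compound for 16 h at 37 C, measured by CellTiter-Glo luminescence in the reporter wells.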

[5] = qHTS assay to identify small molecule antagonists of the vitamin D receptor (VDR) signaling pathway - cell viability counter screen (AID 743225); further: nearly all actives have a fitted effect of over 50% in size
Method in brief: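 HEK293T VDR-bla; cpd + 1a,25-(OH)2D3 3 nM final, 16 h 37C/5% CO2; B/G FRET substrate 2 h RT; then CellTiter-Glo 30 min RT, luminescence.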

[6] = qHTS assay to identify small molecule agonists of the NFkB signaling pathway (AID 1159509; active means well fitted curve in the direction sought with a large enough effect in the signal ratio in the repeat runs, not every such curve was filed as active; the % refers to the signal ratio; further: series mostly up to about 61 µM)
Method in brief: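 After overnight attachment, reporter cells received test compounds, DMSO or positive controls and were incubated 5 hr at 37 C. FRET substrate was then added for 1.5 hr at room temperature before dual-emission fluorescence reading.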

[7] = qHTS assay to identify small molecule agonists of the NFkB signaling pathway - cell viability counter screen (AID 1159515; calls by dose curve; further: series mostly up to about 61 µM; nearly all actives have a fitted effect of over 55% in size)
Method in brief: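 NFkB-bla ME-180 cells, 2,000/well, plated overnight at 37 C; compound added for 5 hr at 37 C. Viability read in the same wells as the bla reporter, by CellTiter-Glo luminescence after 30 min at room temperature.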

[8] = qHTS assay to identify small molecule agonists of the endoplasmic reticulum stress response signaling pathway (AID 1159516; active means well fitted activation curve with a large enough effect in the signal ratio in the repeat runs, not every such curve was filed as active; the % refers to the signal ratio)
Method in brief: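 CellSensor ESRE-bla HeLa cells, 1,500 per well, plated overnight, then exposed to compounds for 5 hr at 37 C. Beta-lactamase reporter read with LiveBLAzer B/G FRET substrate after 2 hr at room temperature, 405 nm excitation, 460 and 530 nm emission.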

[9] = qHTS assay to identify small molecule antagonists of the retinoid-related orphan receptor gamma (ROR-gamma) signaling pathway - cell viability counter screen (AID 1159520); further: nearly all actives have a fitted effect of over 50% in size; further: potency means the concentration at half of the fitted maximal effect
Method in brief: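 Tet-on ROR gamma CHO cells (1,000/well) were plated 4 hr, given compounds in DMSO for 2 hr at 37 C, then induced with 1 uM final doxycycline for 16 hr. Viability was read as ATP by CellTiter-Glo luminescence after 30 min.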

[10] = qHTS assay to identify small molecule agonists of the AP-1 signaling pathway - cell viability counter screen (AID 1159525; calls by dose curve; further: nearly all actives have a fitted effect of over 55% in size)
Method in brief: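 ME-180 AP-1-bla, 2500 cells/well, Opti-MEM + 0.5% dialyzed FBS; overnight 37 °C; cpd 15-pt titration, 5 h 37 °C; CellTiter-Glo 30 min RT; luminescence read; normalised to TOAB and DMSO controls.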

[11] = qHTS assay to identify small molecule agonists of the AP-1 signaling pathway (AID 1159526; calls by dose curve)
[12] = qHTS assay to identify small molecule antagonists of the peroxisome proliferator-activated receptor delta (PPARd) signaling pathway - cell viability counter screen (AID 743213); further: nearly all actives have a fitted effect of over 50% in size
Method in brief: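 Viability counter-screen, qHTS format: PPARd-bla HEK293H, L165041 300 nM final, 17 h compound exposure at 37 C, CellTiter-Glo luminescence after 30 min RT.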

[13] = biological target: Bile acid receptor (Homo sapiens) (UniProt Q96RI1); assay: qHTS assay to identify small molecule antagonists of the farnesoid-X-receptor (FXR) signaling pathway (AID 743217; active means well fitted inhibition curve with a large enough effect in the signal ratio in the repeat runs, not every such curve was filed as active; the % refers to the signal ratio)
Method in brief: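 FXR-UAS-bla HEK 293T cells (beta-lactamase reporter) given compound plus chenodeoxycholic acid (50 uM final), 16 h at 37C. LiveBLAzer B/G FRET substrate added for 2 h at room temperature; fluorescence read.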

[14] = biological target: Nuclear receptor ROR-gamma (Homo sapiens) (UniProt P51449); assay: qHTS assay to identify small molecule antagonists of the retinoid-related orphan receptor gamma (ROR-gamma) signaling pathway (AID 1159521; further: nearly all actives have a fitted effect of over 50% in size; further: potency means the concentration at half of the fitted maximal effect)
Method in brief: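 Cells were plated, rested 4 h at 37 C, exposed to compounds for 2 h, then given 1 uM final doxycycline hyclate to induce RORγ expression. After 16 h, ONE-Glo luminescence from the ROR response element reporter was measured.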

[15] = qHTS assay to identify small molecule agonists of the peroxisome proliferator-activated receptor delta (PPARd) signaling pathway - cell viability counter screen (AID 743211); further: nearly all actives have a fitted effect of over 55% in size
Method in brief: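 Counter screen for cytotoxicity run in parallel with the PPARd reporter screen. Beta-lactamase reporter HEK293H cells exposed to compounds 17 h; ATP-based CellTiter-Glo luminescence quantified viability.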

[16] = biological target: Peroxisome proliferator-activated receptor delta (Homo sapiens) (UniProt Q03181); assay: qHTS assay to identify small molecule antagonists of the peroxisome proliferator-activated receptor delta (PPARd) signaling pathway (AID 743215; active means well fitted inhibition curve with a large enough effect in the signal ratio in the repeat runs, not every such curve was filed as active; the % refers to the signal ratio;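 further: cells stimulated with agonist L165041 at 300 nM final during compound exposure; series mostly up to about 62 µM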)
Method in brief: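 PPARd-bla HEK293H cells (UAS-bla reporter) preincubated 5 h, then given compound plus 300 nM final L165041 agonist for 17 h at 37 C. Beta-lactamase activity read by LiveBLAzer B/G FRET substrate fluorescence after 2 h at room temperature.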

[17] = biological target: Vitamin D3 receptor (Homo sapiens) (UniProt P11473); assay: qHTS assay to identify small molecule agonists of the vitamin D receptor (VDR) signaling pathway (AID 743222; calls by dose curve)
Vitamin D3 receptor (Homo sapiens), sequence (P11473 whole entry, looked up): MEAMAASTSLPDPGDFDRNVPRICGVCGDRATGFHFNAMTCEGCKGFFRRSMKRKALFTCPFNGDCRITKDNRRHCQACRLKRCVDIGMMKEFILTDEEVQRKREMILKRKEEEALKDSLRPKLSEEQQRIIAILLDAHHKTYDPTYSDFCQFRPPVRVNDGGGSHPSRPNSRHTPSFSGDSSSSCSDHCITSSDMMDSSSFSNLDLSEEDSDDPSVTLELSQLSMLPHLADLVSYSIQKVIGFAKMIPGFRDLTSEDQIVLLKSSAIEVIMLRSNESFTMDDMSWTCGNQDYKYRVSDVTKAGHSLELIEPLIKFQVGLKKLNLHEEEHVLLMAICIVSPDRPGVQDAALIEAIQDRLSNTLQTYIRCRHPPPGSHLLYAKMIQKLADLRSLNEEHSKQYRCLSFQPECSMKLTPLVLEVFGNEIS
Method in brief: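 VDR-bla cells plated 4 h at 37 C, then exposed to compounds for 16 h at 37 C. Beta-lactamase reporter activity measured by fluorescence after 2 h room-temperature loading with LiveBLAzer B/G FRET substrate.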

[18] = qHTS assay to identify small molecule agonists of the vitamin D receptor (VDR) signaling pathway - cell viability counter screen (AID 743224)
Method in brief: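 VDR-bla cells, 4 h after plating, exposed to compounds for 16 h at 37C; viability then read in the same wells as CellTiter-Glo luminescence after 30 min at room temperature, following the bla FRET read.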

[19] = qHTS assay to identify small molecule agonists of the endoplasmic reticulum stress response signaling pathway - cell viability counter screen (AID 1159517; calls by dose curve; further: nearly all actives have a fitted effect of over 50% in size; further: potency means the concentration at half of the fitted maximal effect)
Method in brief: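 Luminescence readout: CellTiter-Glo, 30 min RT, same wells as the ESRE-bla reporter read. HeLa ESRE-bla, 1,500 cells/well, o/n 37 C; cpd 5 hr 37 C/5% CO2.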

[20] = biological target: Vitamin D3 receptor (Homo sapiens) (UniProt P11473); assay: qHTS assay to identify small molecule antagonists of the vitamin D receptor (VDR) signaling pathway (AID 743223; active means well fitted inhibition curve with a large enough effect in the signal ratio in the repeat runs, not every such curve was filed as active; the % refers to the signal ratio)
Method in brief: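 Cells carrying a VDR-driven beta-lactamase reporter (VDR-bla) were co-treated with compound and 3 nM final 1alpha,25-dihydroxyvitamin D3 for 16 h at 37C; reporter activity was measured as FRET substrate fluorescence after 2 h at room temperature.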

Measured: Potency

CC(C)N(C(=O)COc1nnc(C(F)(F)F)s1)c1ccc(F)cc1
inactive: [1] | [2] | [3] | [4] | [5] | [6] | [7] | [8] | [9] | [10] | [11]

CN(C)c1ccc(N(C)C)cc1
not listed: [1] | [11] | [15] | [16] | [17] | [18] | [19] | [20]
inactive: all other assays above

COC(N)=O
not listed: [2] | [8] | [20]
inactive: all other assays above

O=C(O)COc1ccc(Cl)cc1
not listed: [1] | [3] | [13] | [14] | [19] | [20]
inactive: all other assays above

Cc1cc(=O)[nH]o1
not listed: [2] | [3] | [13] | [17] | [19] | [20]
inactive: all other assays above

Brc1ccccc1
not listed: [3] | [13] | [17] | [19] | [20]
inactive: all other assays above

C=CCN1CC[C@]23c4c5ccc(O)c4O[C@H]2C(=O)CC[C@@]3(O)[C@H]1C5
not listed: [1] | [4] | [15] | [16] | [19] | [20]
inactive: all other assays above

COCCOCCO
inactive: [15] | [1] | [5] | [6] | [7] | [8] | [9] | [14]

c1ccc(C2CC2)c(OCC2=NCCN2)c1
not listed: [3] | [4] | [13] | [17] | [19] | [20]
inactive: all other assays above

O=C(O)C(F)(F)C(F)(F)C(F)(F)C(F)(F)C(F)(F)C(F)(F)C(F)(F)C(F)(F)C(F)(F)F
not listed: [3] | [11] | [13] | [15] | [17] | [18] | [19] | [20]
inactive: all other assays above

CC/C(=N\OC/C=C/Cl)C1=C(O)CC(C2CCOCC2)CC1=O (stereo unspecified)
not listed: [1] | [3] | [13] | [19] | [20]
inactive: all other assays above

C/C=C/C=O
not listed: [1] | [3] | [13] | [16] | [19]
inactive: all other assays above

CC(C)=CCOc1c2occc2cc2ccc(=O)oc12
not listed: [4] | [8] | [17] | [20]
inactive: all other assays above

CCOP(=O)(OCC)Oc1ccc([N+](=O)[O-])cc1
not listed: [8] | [12] | [13] | [20]
inactive: all other assays above

CNP(=O)(OC)Oc1ccc(C(C)(C)C)cc1Cl (stereo unspecified)
not listed: [3] | [8] | [13] | [14] | [17]
inactive: all other assays above

CCC(Cl)CCl (stereo unspecified)
not listed: [1] | [3] | [4] | [8] | [12] | [13]
inactive: all other assays above

O=[N+]([O-])c1ccc(F)c([N+](=O)[O-])c1
active: [2] 2.21 µM | [19] 17.5 µM | [9] 38.9 µM | [14] 49 µM
not listed: [4] | [8] | [12] | [15]
inactive: all other assays above

COc1nn(C(=O)NS(=O)(=O)c2ccccc2OC(F)(F)F)c(=O)n1C
not listed: [1] | [8] | [14]
inactive: all other assays above

CC(C)N(CCC(C(N)=O)(c1ccccc1)c1ccccn1)C(C)C (stereo unspecified)
not listed: [3] | [8] | [13] | [15]
inactive: all other assays above
